Among the data in PubChem BioAssay (EPA / NIEHS) are outcome and AC50 values, retold here.

Active and inactive are the calls of the source. The calls were made as follows: active = hit-call score of the fitted dose curve at least 0.9, where 1 is the maximum; inactive = score below 0.9.

A short description of assay [1]: BSK_CASM3C_SRB: Viability Assessment in the BioMAP Diversity Plus: CASM3C Assay (AID 2283050).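 Also: total protein by SRB staining as cytotoxicity measure in parallel cultures.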 Conditions: primary human coronary artery smooth muscle cells.
Read-out in assay [2]: Tissue Factor, F3 (gene 2152)
Description: BSK_CASM3C_TissueFactor: BioMAP Diversity Plus: CASM3C Assay for Tissue Factor Biomarker Activity (AID 2283052).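 Also: cell surface tissue factor protein level read by ELISA.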 Conditions: primary human coronary artery smooth muscle cells; actives raise or lower the signal.

Read-out in assay [3]: Interferon-gamma inducible Protein 10 (IP10), CXCL10 (gene 3627)
As to the kind of experiment: BSK_hDFCGF_IP10: BioMAP Diversity Plus: hDFCGF Assay for Interferon-gamma inducible Protein 10 (IP10) Biomarker Activity (AID 2283053). The conditions noted are these: primary human foreskin fibroblasts; actives raise or lower the signal. In short, it runs like this:
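ELISA read-out of IP-10 (CXCL10) from primary human skin fibroblasts, 24 h after compound addition. Gain or loss of signal versus DMSO baseline, bidirectional curve fitting.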

Read-out in assay [4]: Epidermal growth factor receptor (EGFR), EGFR (gene 1956)
As to the kind of experiment: BSK_hDFCGF_EGFR: BioMAP Diversity Plus: hDFCGF Assay for Epidermal growth factor receptor (EGFR) Biomarker Activity (AID 2283057). Conditions: primary human foreskin fibroblasts; actives raise or lower the signal. In short, it runs like this: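 ELISA readout of EGFR on human dermal fibroblasts (primary foreskin cells), 24 h post-dosing; bidirectional curve fit vs DMSO baseline, gain or loss of signal scored.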

Read-out in assay [5]: Interleukin-8 (IL8), CXCL8 (gene 3576)
As to the kind of experiment: BSK_hDFCGF_IL8: BioMAP Diversity Plus: hDFCGF Assay for Interleukin-8 (IL8) Biomarker Activity (AID 2283058). The conditions noted are these: primary human foreskin fibroblasts; actives raise or lower the signal. In a few lines: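 Fibroblast monolayers (human foreskin, hDFCGF) received test chemical for 24 h before ELISA detection of IL-8; either increases or decreases relative to DMSO count as activity.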

Assay [6] can be described thus: BSK_hDFCGF_Proliferation: Cell Proliferation Assessment in the BioMAP Diversity Plus: hDFCGF Assay (AID 2283059).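 Also: curves fitted for both rise and fall of signal versus DMSO baseline.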 The conditions noted are these: primary human foreskin fibroblasts. In short, it runs like this: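 This proliferation readout used SRB total-protein staining of human foreskin fibroblasts […], normalized to DMSO with bidirectional curve fitting.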

A short description of assay [7]: BSK_hDFCGF_SRB: Viability Assessment in the BioMAP Diversity Plus: hDFCGF Assay (AID 2283061).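 Also: cells exposed to compound for 24 h before the read.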 Conditions: primary human foreskin fibroblasts. In short, it runs like this:
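SRB-based viability read on primary human skin fibroblasts at 24 h: TCA fixation, 0.1% dye, 560 nm. Gain or loss of signal is fitted against the DMSO negative control.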

Read-out in assay [8]: TIMP metallopeptidase inhibitor 1 (TIMP1), TIMP1 (gene 7076)
Description: BSK_hDFCGF_TIMP1: BioMAP Diversity Plus: hDFCGF Assay for TIMP metallopeptidase inhibitor 1 (TIMP1) Biomarker Activity (AID 2283062). Conditions: primary human foreskin fibroblasts; actives raise or lower the signal. In short, it runs like this: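 Bidirectional curve fitting against DMSO baseline yielded this endpoint, based on ELISA detection of TIMP-1 in primary human foreskin fibroblasts exposed to compound for 24 h.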

Read-out in assay [9]: Matrix Metallopeptidase 1 (MMP1), MMP1 (gene 4312)
Description: BSK_hDFCGF_MMP1: BioMAP Diversity Plus: hDFCGF Assay for Matrix Metallopeptidase 1 (MMP1) Biomarker Activity (AID 2283064). Conditions: primary human foreskin fibroblasts; actives raise or lower the signal. In short, it runs like this:
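ELISA read-out of MMP1 from human foreskin fibroblasts (primary skin cells), 24 h post-dose. Gain or loss of signal was fitted bidirectionally versus DMSO negative control; cytotoxicity was checked by SRB in parallel cultures.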

Read-out in assay [10]: Vascular cell adhesion molecule 1 (VCAM1), VCAM1 (gene 7412)
As to the kind of experiment: BSK_hDFCGF_VCAM1: BioMAP Diversity Plus: hDFCGF Assay for Vascular cell adhesion molecule 1 (VCAM1) Biomarker Activity (AID 2283065).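 As to AC50: VCAM-1 protein level quantified by ELISA after 24 h chemical exposure.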 The conditions noted are these: primary human foreskin fibroblasts; actives raise or lower the signal. In a few lines: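 Measured after 24 h chemical treatment of primary human skin fibroblasts, VCAM-1 was detected by ELISA and concentration-response analysed in both directions versus DMSO vehicle.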

Read-out in assay [11]: Interferon-gamma inducible Protein 10 (IP10), CXCL10 (gene 3627)
Description: BSK_KF3CT_IP10: BioMAP Diversity Plus: KF3CT Assay for Interferon-gamma inducible Protein 10 (IP10) Biomarker Activity (AID 2283068). The conditions noted are these: primary human keratinocytes with fibroblasts; actives raise or lower the signal. In a few lines: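 Signal is secreted/surface IP-10 by ELISA in a human primary skin co-culture of keratinocytes and foreskin fibroblasts, taken 24 h post-dosing; DMSO served as negative control.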

Read-out in assay [12]: urokinase plasminogen activator (uPA), PLAU (gene 5328)
Description: BSK_KF3CT_uPA: BioMAP Diversity Plus: KF3CT Assay for urokinase plasminogen activator (uPA) Biomarker Activity (AID 2283075). The conditions noted are these: primary human keratinocytes with fibroblasts; actives raise or lower the signal. In short, it runs like this:
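Skin co-culture (keratinocytes + foreskin fibroblasts), human primary; 24 h post-dose; uPA by ELISA; gain/loss fit vs DMSO baseline.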

Read-out in a further assay: CD40, CD40 (gene 958)
Description: BSK_LPS_CD40: BioMAP Diversity Plus: LPS Assay for CD40 Biomarker Activity (AID 2283076). Conditions: primary human HUVEC with PBMC; actives raise or lower the signal. In short, it runs like this:
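Using a multiplexed primary human co-culture (umbilical vein endothelium plus PBMC), CD40 was read by ELISA 24 h after dosing, with cytotoxicity tracked by sulforhodamine B staining of parallel cultures and activity fitted bidirectionally versus DMSO.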

Read-out in assay [13]: E-selectin (Homo sapiens) (UniProt P16581)
Description: BSK_LPS_Eselectin: BioMAP Diversity Plus: LPS Assay for Eselectin Biomarker Activity (AID 2283077). The conditions noted are these: primary human HUVEC with PBMC; actives raise or lower the signal. In a few lines: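 Dose chemical onto LPS-driven HUVEC/PBMC co-culture; after 24 h, run ELISA for E-selectin; fit up- and down-going responses relative to DMSO control.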

Read-out in assay [14]: Interleukin-8 (IL8), CXCL8 (gene 3576)
Description: BSK_LPS_IL8: BioMAP Diversity Plus: LPS Assay for Interleukin-8 (IL8) Biomarker Activity (AID 2283078). The conditions noted are these: primary human HUVEC with PBMC; actives raise or lower the signal. In a few lines:
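In this LPS system, chemical-treated human umbilical vein endothelium/PBMC co-cultures were harvested at 24 h for IL-8 ELISA.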

The nature of assay [15]: BSK_LPS_SRB: Viability Assessment in the BioMAP Diversity Plus: LPS Assay (AID 2283079).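 Also: total protein by sulforhodamine B absorbance as a cytotoxicity measure; measured one day after compound addition; fitted in both directions against DMSO so loss or gain of signal counts.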 The conditions noted are these: primary human HUVEC with PBMC. In short, it runs like this: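 Cytotoxicity endpoint in human endothelial–PBMC co-culture: 24 h exposure, then SRB (0.1%) staining, 560 nm read.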
Read-out in assay [16]: Interleukin-1 alpha (IL1a), IL1A (gene 3552)
As to the kind of experiment: BSK_LPS_IL1a: BioMAP Diversity Plus: LPS Assay for Interleukin-1 alpha (IL1a) Biomarker Activity (AID 2283080). Conditions: primary human HUVEC with PBMC; actives raise or lower the signal. In short, it runs like this: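 Primary human HUVEC and PBMC co-culture stimulated with LPS is dosed and harvested at 24 h. Both increases and decreases in ELISA-measured IL-1a are scored relative to DMSO.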

Read-out in assay [17]: Monocyte Chemoattractant Protein-1 (MCP1), CCL2 (gene 6347)
Description: BSK_LPS_MCP1: BioMAP Diversity Plus: LPS Assay for Monocyte Chemoattractant Protein-1 (MCP1) Biomarker Activity (AID 2283081).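 As to AC50: secreted MCP-1 protein quantified by ELISA in culture supernatant.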 Conditions: primary human HUVEC with PBMC; actives raise or lower the signal. In short, it runs like this:
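Values derive from bidirectional fitting against DMSO of ELISA-measured MCP-1 in a human primary endothelial and mononuclear cell co-culture, 24 h after chemical addition under LPS activation.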

The nature of assay [18]: BSK_LPS_PGE2: BioMAP Diversity Plus: LPS Assay for Prostaglandin E2 (PGE2) Biomarker Activity (AID 2283082).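 As to AC50: secreted prostaglandin E2 measured by ELISA in LPS-stimulated co-culture.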 The conditions noted are these: primary human HUVEC with PBMC; actives raise or lower the signal. In short, it runs like this:
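ELISA read-out of PGE2 from human umbilical vein endothelial cells co-cultured with peripheral blood mononuclear cells under LPS, 24 h post-dose. Gain or loss of signal scored relative to DMSO baseline.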

Read-out in assay [19]: Transforming growth factor beta 1 (TGFb1), TGFB1 (gene 7040)
Description: BSK_KF3CT_TGFb1: BioMAP Diversity Plus: KF3CT Assay for Transforming growth factor beta 1 (TGFb1) Biomarker Activity (AID 2283072). The conditions noted are these: primary human keratinocytes with fibroblasts; actives raise or lower the signal. In a few lines: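 Read-out: ELISA for TGF-b1 in keratinocyte/foreskin fibroblast human skin co-culture, 24 h after dosing; bidirectional curve fit vs DMSO baseline; gain or loss of signal scored.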

Chain of E-selectin (Homo sapiens) (P16581 whole entry, looked up): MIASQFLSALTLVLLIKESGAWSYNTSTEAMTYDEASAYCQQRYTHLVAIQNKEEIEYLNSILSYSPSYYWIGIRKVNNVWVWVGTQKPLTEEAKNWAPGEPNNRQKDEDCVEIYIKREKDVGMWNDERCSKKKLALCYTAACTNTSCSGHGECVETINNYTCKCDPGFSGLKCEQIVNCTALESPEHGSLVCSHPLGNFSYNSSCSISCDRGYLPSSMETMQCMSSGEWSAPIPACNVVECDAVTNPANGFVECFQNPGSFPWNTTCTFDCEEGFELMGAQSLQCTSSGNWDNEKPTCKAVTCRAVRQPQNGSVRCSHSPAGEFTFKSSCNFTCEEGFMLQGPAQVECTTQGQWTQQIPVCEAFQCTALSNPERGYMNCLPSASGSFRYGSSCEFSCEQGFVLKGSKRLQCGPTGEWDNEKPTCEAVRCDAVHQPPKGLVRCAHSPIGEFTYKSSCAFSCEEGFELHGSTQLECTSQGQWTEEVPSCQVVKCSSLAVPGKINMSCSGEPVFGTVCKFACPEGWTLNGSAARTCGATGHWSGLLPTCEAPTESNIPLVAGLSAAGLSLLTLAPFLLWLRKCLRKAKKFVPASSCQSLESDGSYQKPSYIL

As for `O=[N+]([O-])O`, the result in assay [1], in [2], in [3], in assay [4], in assay [5] and in [6] was inactive. Besides, the outcome in assay [7], in assay [8], in assay [9], in [10], in [11] and in assay [12] was inactive. The outcome was “inactive” with CD40, CD40 (gene 958); “inactive” in [13]; “inactive” in assay [14]; “inactive” in assay [15]; “inactive” in [16]; “inactive” in [17]. Besides, the result in [18] was inactive.
Take `O=C1C(Cl)=C(Cl)C(=O)C(Cl)=C1Cl`: the AC50 in [1] was 20 µM (active); in assay [2] it was 6.19 µM (active); in [3], 20 µM (active); in assay [5] it was 28.8 µM (active); in [6], 1.63 µM (active); in [7], 6.62 µM (active). The AC50 in [8] was 12.5 µM (active); in assay [9] it was 26.8 µM (active); in assay [10], 11.1 µM (active); in [11], 23.7 µM (active); in [19], 20 µM (active); in [12], 28.5 µM (active). Besides, the concentration at half-maximal activity (AC50) in the assay with CD40, CD40 (gene 958) was 15.1 µM (active); in assay [13], 30.2 µM (active); in assay [14], 29 µM (active); in assay [15], 32.2 µM (active); in assay [16], 14 µM (active); in [17], 30.8 µM (active). For the same compound, the outcome in assay [4] and in assay [18] was inactive.
For the compound `O=C(CCl)c1ccccc1`, the half-maximal activity concentration (AC50) in assay [1] is 12.2 µM (active); in assay [3] it was 4.64 µM (active); in [5], 7.52 µM (active); in assay [6], 1.4 µM (active); in [7], 4.74 µM (active); in assay [8] it was 5.12 µM (active). Further, the AC50 is 9.79 µM (active) in assay [9]; 2.56 µM (active) in assay [10]; 13.8 µM (active) in [11]; 25.7 µM (active) in assay [19]; 30 µM (active) in assay [12]; 4.58 µM (active) with CD40, CD40 (gene 958). In addition, the AC50 in assay [13] was 6.13 µM (active); in assay [14], 7.85 µM (active); in assay [15], 15.2 µM (active); in [16] it was 3.72 µM (active); in [17], 6.34 µM (active); in [18] it was 5.38 µM (active). For the same compound, the result in [2] and in [4] was inactive.
For `COCC(=O)N(c1c(C)cccc1C)N1CCOC1=O`, the result in assay [1], in [2], in [3], in assay [4], in [5] and in [6] was inactive. Moreover, the outcome in assay [7], in assay [8], in [9], in [10], in [11] and in assay [19] was inactive. Besides, the outcome in assay [12] was “inactive”; with CD40, CD40 (gene 958) it was “inactive”; in [13] it was “inactive”; in [14] it was “inactive”; in [15], “inactive”; in assay [16], “inactive”. Moreover, the result in assay [17] and in assay [18] was inactive.

One may read the AC50 as the concentration at which the activity in the assay is half-maximal.
